Laboratory results taken from the supplement of paper PMC10849652.
The full data set covers some 8,800 targets. This sample favours those with a hit. About 0.5% of all pairs of compound and target were hits.

Assays:
Experiment in all cases: log2 fold change, soluble protein after heating vs DMSO (PISA); higher = thermal stabilisation; K562 lysate, 10 uM; active = over 0.2 and 3.5 SD of the protein, either way, in both replicates (recomputed)
[1] = compound: Cc1cn(-c2cc(NC(=O)c3ccc(C)c(Nc4nccc(-c5cccnc5)n4)c3)cc(C(F)(F)F)c2)cn1 [nilotinib]
Summary of the method: (§1)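 A 30 min treatment with 10 μM compound was applied to crude K562 extract at 1 mg/mL protein in PBS pH 7.4 with 1 mM MgCl2. Heating for 3 min spanned 48°C-58°C, after which aliquots were pooled, adjusted to 0.5% NP-40 at 4°C and spun at 21,000xg for 90 min. TMTpro 16plex LC-MS/MS of the supernatant, with channel sums equalised, gave values recorded as log-two fold change in thermal stability against solvent controls, from duplicates.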

[2] = compound: Cc1nc(Nc2n[nH]c3c2CN(C(=O)N[C@H](CN(C)C)c2ccccc2)C3(C)C)c2sccc2n1
Summary of the method: as §1

[3] = compound: Cc1nc(Nc2ncc(C(=O)Nc3c(C)cccc3Cl)s2)cc(N2CCN(CCO)CC2)n1 [dasatinib]
Summary of the method: as §1

[4] = compound: Cc1ncc(-c2ccnc(Nc3ccc(S(C)(=O)=O)cc3)n2)n1C(C)C
Summary of the method: as §1

[5] = compound: Cn1cc(-c2ccc3c(c2)CCN3C(=O)Cc2cccc(C(F)(F)F)c2)c2c(N)ncnc21
Summary of the method: as §1

[6] = compound: Cn1cc(CNCC2CCN(c3ncc(C(=O)NO)cn3)CC2)c2ccccc21 [quisinostat]
Summary of the method: as §1

[7] = compound: Cn1cncc1[C@@](N)(c1ccc(Cl)cc1)c1ccc2c(c1)c(-c1cccc(Cl)c1)cc(=O)n2C [tipifarnib]
Summary of the method: as §1

[8] = compound: NC(=O)Nc1cc(-c2cccc(F)c2)sc1C(=O)N[C@H]1CCCNC1
Summary of the method: as §1

[9] = compound: NC(=O)c1cnc(N[C@@H]2CCCC[C@@H]2N)nc1Nc1cccc(-n2nccn2)c1
Summary of the method: as §1

[10] = compound: NC1(c2ccc(-c3nc4ccn5c(=O)[nH]nc5c4cc3-c3ccccc3)cc2)CCC1
Summary of the method: as §1

Measured: log2 fold change

MRPL19 (UniProt P49406)
inactive: [1] 0.001 | [2] -0.015 | [3] -0.039 | [4] -0.004 | [5] 0.005 | [6] -0.055 | [7] 0.033 | [8] 0.024 | [9] -0.018 | [10] -0.044

MAPKAPK3 (UniProt Q16644)
inactive: [1] -0.024 | [2] 0.077 | [3] 0.023 | [4] -0.058 | [5] 0.016 | [6] 0.01 | [7] 0.017 | [8] 0.021 | [9] 0.013 | [10] 0.009

MRPL12 (UniProt P52815)
inactive: [1] 0.032 | [2] -0.01 | [3] 0.034 | [4] 0.099 | [5] -0.013 | [6] 0.084 | [7] 0.031 | [8] -0.023 | [9] -0.022 | [10] -0.006

MAP2K4 isoform 2 (UniProt P45985)
inactive: [1] -0.013 | [2] 0.052 | [3] -0.014 | [4] 0.248 | [5] 0.046 | [6] -0.112 | [7] -0.023 | [8] 0.019 | [9] 0.063 | [10] 0

LYAR (UniProt Q9NX58)
inactive: [1] 0.01 | [2] -0.021 | [3] 0.002 | [4] 0.005 | [5] 0.014 | [6] 0.003 | [7] 0 | [8] -0.002 | [9] -0.016 | [10] -0.012

MRPL46 (UniProt Q9H2W6)
inactive: [1] -0.036 | [2] 0.039 | [3] 0.016 | [4] 0.064 | [5] 0.03 | [6] -0.034 | [7] 0.05 | [8] 0.03 | [9] -0.023 | [10] 0.035

MAPK1 (UniProt P28482)
inactive: [1] -0.042 | [2] 0.205 | [3] -0.014 | [4] 0.091 | [5] -0.01 | [6] 0.07 | [7] 0.011 | [8] 0.01 | [9] 0.088 | [10] 0.003

MAPKAP1 (UniProt Q9BPZ7)
inactive: [1] 0.105 | [2] -0.118 | [3] -0.085 | [4] 0.083 | [5] -0.003 | [6] -0.087 | [7] -0.056 | [8] 0.042 | [10] -0.093

MAPK7 (UniProt Q13164)
inactive: [6] -0.156 | [8] -0.044 | [9] 0.028 | [10] 0.011

KIFC3 isoform 6 (UniProt Q9BVG8)
inactive: [3] -0.055 | [5] -0.146 | [6] -0.189 | [8] 0.079 | [10] -0.213

MAPK12 (UniProt P53778)
inactive: [1] 0.082 | [2] 0.048 | [3] -0.057 | [4] 0.085 | [6] 0.051 | [7] -0.005 | [8] -0.015 | [10] -0.044
active: [5] 0.375

MBTPS1 (UniProt Q14703)
inactive: [3] 0.106 | [5] -0.101 | [6] -0.053 | [8] 0.026 | [10] -0.045

LPCAT1 (UniProt Q8NF37)
inactive: [1] -0.039 | [2] 0.015 | [3] -0.084 | [4] 0.014 | [5] -0.045 | [6] 0.016 | [7] 0.046 | [8] 0.008 | [9] 0.053 | [10] 0.033

LSM11 (UniProt P83369)
inactive: [3] 0.266 | [5] -0.049 | [6] -0.114 | [8] 0.049 | [10] -0.037

MAP4K4 isoform 6 (UniProt O95819)
inactive: [3] -0.01 | [5] 0.115 | [9] 0.021 | [10] 0.083

LRRC7 (UniProt Q96NW7)
Chain of UniProt Q96NW7 (Q96NW7 whole entry, looked up): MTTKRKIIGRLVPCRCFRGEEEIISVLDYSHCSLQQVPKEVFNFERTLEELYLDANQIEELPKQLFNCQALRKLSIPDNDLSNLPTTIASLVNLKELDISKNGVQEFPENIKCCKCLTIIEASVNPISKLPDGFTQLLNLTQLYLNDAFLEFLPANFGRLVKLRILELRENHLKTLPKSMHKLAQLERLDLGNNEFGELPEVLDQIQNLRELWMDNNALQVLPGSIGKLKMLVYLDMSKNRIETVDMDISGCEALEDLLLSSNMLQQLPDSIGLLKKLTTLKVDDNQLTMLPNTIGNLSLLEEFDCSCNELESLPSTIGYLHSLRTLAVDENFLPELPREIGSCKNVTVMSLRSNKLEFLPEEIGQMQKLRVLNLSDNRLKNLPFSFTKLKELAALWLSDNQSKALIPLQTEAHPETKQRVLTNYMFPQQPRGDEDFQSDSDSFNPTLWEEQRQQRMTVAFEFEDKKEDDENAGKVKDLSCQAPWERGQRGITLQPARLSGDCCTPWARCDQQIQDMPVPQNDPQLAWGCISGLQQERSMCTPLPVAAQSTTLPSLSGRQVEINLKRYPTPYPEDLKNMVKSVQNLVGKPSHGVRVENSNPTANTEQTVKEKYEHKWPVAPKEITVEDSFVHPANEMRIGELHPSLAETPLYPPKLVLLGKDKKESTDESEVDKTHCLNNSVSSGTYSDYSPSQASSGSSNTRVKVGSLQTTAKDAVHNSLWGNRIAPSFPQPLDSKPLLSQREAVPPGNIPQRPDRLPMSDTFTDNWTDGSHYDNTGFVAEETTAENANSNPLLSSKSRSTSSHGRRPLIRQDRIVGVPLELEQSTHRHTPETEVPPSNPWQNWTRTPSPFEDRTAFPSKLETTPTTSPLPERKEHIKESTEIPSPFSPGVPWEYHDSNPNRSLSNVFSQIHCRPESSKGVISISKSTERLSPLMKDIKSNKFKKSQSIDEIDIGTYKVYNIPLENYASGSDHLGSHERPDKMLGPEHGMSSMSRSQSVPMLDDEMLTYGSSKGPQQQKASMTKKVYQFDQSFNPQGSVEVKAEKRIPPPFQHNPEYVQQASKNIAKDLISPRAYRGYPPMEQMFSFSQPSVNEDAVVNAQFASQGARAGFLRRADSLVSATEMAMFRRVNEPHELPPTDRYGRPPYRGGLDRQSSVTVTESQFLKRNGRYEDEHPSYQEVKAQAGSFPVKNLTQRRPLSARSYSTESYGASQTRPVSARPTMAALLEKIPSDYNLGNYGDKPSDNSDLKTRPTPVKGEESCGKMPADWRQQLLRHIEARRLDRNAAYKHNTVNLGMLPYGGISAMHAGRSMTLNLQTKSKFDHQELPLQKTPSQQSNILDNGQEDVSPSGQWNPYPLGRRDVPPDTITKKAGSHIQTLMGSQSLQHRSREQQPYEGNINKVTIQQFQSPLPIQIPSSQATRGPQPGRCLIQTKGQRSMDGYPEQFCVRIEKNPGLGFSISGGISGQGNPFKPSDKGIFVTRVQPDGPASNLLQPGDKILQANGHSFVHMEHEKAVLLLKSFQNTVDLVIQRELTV
inactive: [3] 0.059 | [5] -0.043 | [6] 0.128 | [8] -0.009 | [9] 0.069

LRP1 (UniProt Q07954)
inactive: [8] 0.114 | [9] 0.122
active: [6] -0.936

MARF1 (UniProt Q9Y4F3)
inactive: [1] -0.064 | [2] 0.024 | [3] -0.031 | [4] 0.031 | [5] -0.03 | [6] -0.053 | [7] -0.062 | [8] 0.088 | [10] -0.035

MDM1 (UniProt Q8TC05)
inactive: [1] -0.073 | [2] -0.008 | [3] 0.015 | [4] -0.149 | [5] 0.056 | [7] 0.006 | [9] -0.005 | [10] 0.061

MAP3K6 (UniProt O95382)
inactive: [1] 0.122 | [2] -0.023 | [4] 0.006 | [7] -0.011

KIF26A (UniProt Q9ULI4)
Chain of UniProt Q9ULI4 (Q9ULI4 whole entry, looked up): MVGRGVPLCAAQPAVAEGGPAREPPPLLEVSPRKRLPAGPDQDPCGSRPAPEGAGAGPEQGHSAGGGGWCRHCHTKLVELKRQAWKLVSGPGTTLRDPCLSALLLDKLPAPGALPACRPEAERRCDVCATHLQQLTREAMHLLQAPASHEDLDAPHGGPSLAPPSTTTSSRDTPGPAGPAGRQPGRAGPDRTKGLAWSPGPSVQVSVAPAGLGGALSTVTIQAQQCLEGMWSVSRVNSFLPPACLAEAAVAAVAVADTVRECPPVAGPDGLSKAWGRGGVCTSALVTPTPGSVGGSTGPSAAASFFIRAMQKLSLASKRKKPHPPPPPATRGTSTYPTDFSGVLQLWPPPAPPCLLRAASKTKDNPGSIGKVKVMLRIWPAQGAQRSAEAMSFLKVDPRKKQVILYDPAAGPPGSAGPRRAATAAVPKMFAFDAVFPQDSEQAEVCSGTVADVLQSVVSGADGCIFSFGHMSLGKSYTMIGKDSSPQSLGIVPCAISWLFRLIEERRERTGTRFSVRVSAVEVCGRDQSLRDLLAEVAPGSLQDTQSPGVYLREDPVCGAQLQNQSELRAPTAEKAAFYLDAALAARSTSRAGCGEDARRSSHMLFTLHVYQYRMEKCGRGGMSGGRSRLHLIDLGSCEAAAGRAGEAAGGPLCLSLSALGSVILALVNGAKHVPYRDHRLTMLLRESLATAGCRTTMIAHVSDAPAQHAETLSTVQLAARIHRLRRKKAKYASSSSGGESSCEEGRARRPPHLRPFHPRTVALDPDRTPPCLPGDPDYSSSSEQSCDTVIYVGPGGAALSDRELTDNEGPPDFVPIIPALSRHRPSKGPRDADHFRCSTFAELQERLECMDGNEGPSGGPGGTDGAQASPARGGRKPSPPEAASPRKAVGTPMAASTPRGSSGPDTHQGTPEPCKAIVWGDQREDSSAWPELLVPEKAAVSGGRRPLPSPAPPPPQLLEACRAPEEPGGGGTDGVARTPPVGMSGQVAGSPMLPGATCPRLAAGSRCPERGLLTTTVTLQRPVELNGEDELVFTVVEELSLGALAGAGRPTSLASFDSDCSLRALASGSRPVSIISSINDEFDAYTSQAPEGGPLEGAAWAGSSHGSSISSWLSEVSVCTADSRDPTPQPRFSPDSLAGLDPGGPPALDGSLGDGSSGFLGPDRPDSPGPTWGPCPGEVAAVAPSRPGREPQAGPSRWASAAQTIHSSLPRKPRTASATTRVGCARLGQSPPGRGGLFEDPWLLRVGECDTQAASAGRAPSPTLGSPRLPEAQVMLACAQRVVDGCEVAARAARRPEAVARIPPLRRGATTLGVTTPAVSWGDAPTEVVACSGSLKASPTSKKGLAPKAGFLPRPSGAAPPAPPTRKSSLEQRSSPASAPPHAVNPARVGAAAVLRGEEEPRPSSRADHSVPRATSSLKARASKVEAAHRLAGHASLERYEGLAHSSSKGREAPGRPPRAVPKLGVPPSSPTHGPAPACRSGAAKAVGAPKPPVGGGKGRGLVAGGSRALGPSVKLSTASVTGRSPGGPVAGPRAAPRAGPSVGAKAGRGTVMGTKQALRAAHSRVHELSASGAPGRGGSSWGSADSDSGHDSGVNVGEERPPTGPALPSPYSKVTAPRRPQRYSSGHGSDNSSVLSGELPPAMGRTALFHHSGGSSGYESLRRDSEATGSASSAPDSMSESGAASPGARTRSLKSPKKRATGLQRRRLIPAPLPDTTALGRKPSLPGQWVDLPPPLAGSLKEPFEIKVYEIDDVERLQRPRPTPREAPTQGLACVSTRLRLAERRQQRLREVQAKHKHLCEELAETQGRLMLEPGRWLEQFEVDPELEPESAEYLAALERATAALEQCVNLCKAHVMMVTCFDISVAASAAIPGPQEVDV
inactive: [1] 0.035 | [2] -0.013 | [3] 0.003 | [4] 0.01 | [5] 0.014 | [6] -0.092 | [7] 0.226 | [8] -0.078 | [10] -0.091

KRAS isoform 2 (UniProt P01116)
inactive: [3] -0.029 | [5] -0.025 | [6] 0.018 | [8] 0.001 | [9] -0.046 | [10] 0.036

MEGF8 (UniProt Q7Z7M0)
inactive: [3] -0.059 | [5] -0.003 | [6] 0.047 | [8] -0.073 | [10] -0.073

MEX3A (UniProt A1L020)
inactive: [1] 0.026 | [2] -0.069 | [3] -0.029 | [4] -0.137 | [5] -0.084 | [7] 0.211

KIF21A (UniProt H0YI78)
inactive: [1] 0.067 | [2] -0.005 | [3] 0.044 | [4] 0.143 | [5] 0.055 | [7] -0.069 | [9] 0.104 | [10] 0.082

MOCS3 (UniProt O95396)
inactive: [1] -0.008 | [2] -0.054 | [3] -0.056 | [4] 0.056 | [5] -0.049 | [6] -0.219 | [7] 0.045 | [8] -0.054 | [10] -0.03

MPI (UniProt P34949)
inactive: [1] 0.002 | [2] -0.02 | [3] -0.035 | [4] 0.019 | [5] -0.022 | [6] -0.025 | [7] 0.009 | [8] 0.029 | [9] 0.016 | [10] -0.026

LRRIQ1 (UniProt Q96JM4)
Chain of UniProt Q96JM4 (Q96JM4 whole entry, looked up): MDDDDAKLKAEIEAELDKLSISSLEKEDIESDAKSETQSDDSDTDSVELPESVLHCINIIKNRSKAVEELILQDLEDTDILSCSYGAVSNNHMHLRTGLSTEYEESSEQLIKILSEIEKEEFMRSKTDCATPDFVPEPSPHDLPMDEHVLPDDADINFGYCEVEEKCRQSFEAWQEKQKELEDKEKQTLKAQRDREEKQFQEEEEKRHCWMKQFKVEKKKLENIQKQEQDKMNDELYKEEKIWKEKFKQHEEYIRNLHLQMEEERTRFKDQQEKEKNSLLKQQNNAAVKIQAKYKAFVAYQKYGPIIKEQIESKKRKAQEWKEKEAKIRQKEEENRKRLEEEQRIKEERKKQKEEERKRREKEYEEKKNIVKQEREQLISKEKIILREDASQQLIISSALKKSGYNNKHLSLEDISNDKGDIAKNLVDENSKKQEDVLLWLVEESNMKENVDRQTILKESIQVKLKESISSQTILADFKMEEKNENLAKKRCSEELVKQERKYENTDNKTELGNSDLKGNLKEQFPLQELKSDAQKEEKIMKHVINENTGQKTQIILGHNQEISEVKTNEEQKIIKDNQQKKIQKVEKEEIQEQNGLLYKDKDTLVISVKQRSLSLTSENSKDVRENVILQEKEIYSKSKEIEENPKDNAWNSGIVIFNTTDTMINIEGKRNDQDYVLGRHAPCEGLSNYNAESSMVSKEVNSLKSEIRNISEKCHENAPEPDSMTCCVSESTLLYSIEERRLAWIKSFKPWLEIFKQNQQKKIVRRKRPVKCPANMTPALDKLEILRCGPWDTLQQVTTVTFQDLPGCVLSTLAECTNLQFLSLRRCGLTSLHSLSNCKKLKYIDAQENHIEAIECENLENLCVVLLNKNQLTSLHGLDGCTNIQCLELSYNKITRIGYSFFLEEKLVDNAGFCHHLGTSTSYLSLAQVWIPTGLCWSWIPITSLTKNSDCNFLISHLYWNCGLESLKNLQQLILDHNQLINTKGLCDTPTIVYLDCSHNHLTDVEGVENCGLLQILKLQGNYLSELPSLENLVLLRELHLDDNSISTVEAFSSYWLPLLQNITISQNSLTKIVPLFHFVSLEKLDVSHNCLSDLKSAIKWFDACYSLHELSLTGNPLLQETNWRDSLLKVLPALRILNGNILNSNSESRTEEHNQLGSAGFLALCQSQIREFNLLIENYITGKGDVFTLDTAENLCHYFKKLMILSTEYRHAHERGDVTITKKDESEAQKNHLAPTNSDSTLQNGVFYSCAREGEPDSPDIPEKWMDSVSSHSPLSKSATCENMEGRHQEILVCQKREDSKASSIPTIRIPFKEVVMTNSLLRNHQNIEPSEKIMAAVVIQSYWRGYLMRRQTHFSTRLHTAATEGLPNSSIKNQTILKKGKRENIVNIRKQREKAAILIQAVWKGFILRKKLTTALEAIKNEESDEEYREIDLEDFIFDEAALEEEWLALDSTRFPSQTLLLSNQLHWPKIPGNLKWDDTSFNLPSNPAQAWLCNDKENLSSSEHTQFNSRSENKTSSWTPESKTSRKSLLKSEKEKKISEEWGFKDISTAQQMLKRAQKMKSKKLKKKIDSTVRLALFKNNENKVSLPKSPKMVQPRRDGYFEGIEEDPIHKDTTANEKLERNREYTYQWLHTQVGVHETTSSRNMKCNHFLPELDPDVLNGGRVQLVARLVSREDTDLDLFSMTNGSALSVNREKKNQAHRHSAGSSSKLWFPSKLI
inactive: [6] -0.518 | [8] 0.242 | [9] 0.019

MRC2 (UniProt Q9UBG0)
inactive: [1] -0.001 | [2] -0.055 | [3] -0.201 | [4] 0.26 | [5] 0.073 | [6] -0.056 | [7] 0.083 | [8] 0.144 | [10] 0.068

LRRC9 (UniProt Q6ZRR7)
inactive: [6] -0.171 | [8] -0.038

MAP3K4 isoform 2 (UniProt Q9Y6R4)
inactive: [6] 0.009 | [8] 0.112

MAPK3 (UniProt H0YEX6)
inactive: [1] -0.522 | [2] 0.646 | [4] 0.12 | [7] 0.097

LY6E (UniProt Q16553)
inactive: [1] -0.141 | [2] 0.031 | [4] 0.056 | [7] 0.033 | [9] 0.08

KIF18B (UniProt Q86Y91)
inactive: [3] 0.073 | [5] 0.076 | [6] -0.025 | [8] 0.17 | [9] 0.025

MANEA (UniProt Q5SRI9)
inactive: [3] -0.003 | [5] 0.046 | [6] 0.046 | [8] 0.05 | [9] 0.01 | [10] -0.044

MAST2 (UniProt Q6P0Q8)
inactive: [3] 0.049 | [5] 0.044 | [6] -0.024 | [8] 0.047 | [9] -0.005 | [10] -0.036

MRPL22 (UniProt Q9NWU5)
inactive: [1] 0.04 | [2] 0.017 | [4] 0.03 | [6] 0.025 | [7] -0.003 | [8] -0.001 | [9] -0.073 | [10] 0.081

MAP4K2 (UniProt Q12851)
active: [8] 0.965
inactive: [3] 0.511 | [5] 0.123 | [6] -0.193 | [9] 0.159 | [10] -0.062

LARS (UniProt Q9P2J5)
inactive: [1] 0.012 | [2] 0.003 | [3] -0.065 | [4] -0.012 | [5] 0.038 | [6] -0.005 | [7] -0.006 | [8] 0.034 | [9] 0 | [10] -0.024

KRI1 (UniProt Q8N9T8)
inactive: [1] -0.099 | [2] 0.02 | [3] -0.025 | [4] 0 | [5] -0.014 | [6] -0.125 | [7] -0.073 | [8] -0.006 | [10] 0.06

KMT2B (UniProt Q9UMN6)
inactive: [3] 0.013 | [5] 0.108 | [6] 0.346 | [8] -0.047 | [10] 0.122

LYN isoform 2 (UniProt P07948)
inactive: [1] 0.125 | [2] 0.143 | [3] 0.438 | [4] 0.257 | [5] 0.061 | [6] -0.111 | [7] -0.615 | [8] 0.748 | [10] -0.053
